tim10-1 inh: growth inhibitors of tim10-1 mutant yeast. inhibition, % at 20 µM. S. cerevisiae tim10-1 ts strain growth, BacTiter-Glo, 24 h. AID 463190. actives 2.2% (n = 330,000);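 active means inhibition of at least 40%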;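 further: mutant grown at 25 °C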
NALP3 yeast inh: blocks the NALP3 inflammasome reconstituted in yeast; Yeast reconstituted NLRP3/ASC/caspase-1, beta-gal luminescence, 24 h; inhibition, % at 10 µM; actives 0.39% (n = 330,000); AID 2825;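 active means inhibition of 50% or more; inactive means inhibition below 50%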
PfHsp90 set2: inhibits growth of yeast expressing Plasmodium falciparum Hsp90. S. cerevisiae expressing PfHsp90, BacTiter-Glo ATP, 48 h; yeast lacking PDR1 and PDR3 efflux regulators. inhibition, % at 9.4 µM. actives 0.32% (n = 310,000);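 active means every replicate shows inhibition above about 80%, whatever the replicate mean, limit read from the data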
NALP1 inh: inhibitors of NALP1 inflammasome in yeast | S. cerevisiae NALP1/ASC/caspase-1 growth, X-gal OD620, 72 h | inhibition, % at 10 µM | actives 0.61% (n = 280,000) | AID 2071; in the data active means inhibition mostly above about 24%, no sharp cut-off; inactive means mostly below about 32%
TIM10 inh: growth inhibitors of TIM10 yeast strain; inhibition, % at 10 µM; actives 1.4% (n = 330,000); S. cerevisiae TIM10 strain growth, BacTiter-Glo luminescence, 24 h;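 active means inhibition of 40% or more at the single tested concentration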;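 further: wild-type TIM10 isogenic control strain grown at permissive 25 °C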
tim23-1 inh: inhibits growth of tim23-1 mutant yeast | inhibition, % at 20 µM | S. cerevisiae tim23-1 growth, BacTiter-Glo luminescence, 24 h | actives 1.3% (n = 330,000) | AID 463212;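 active means growth inhibition of the mutant yeast at or above 50%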;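 further: temperature-sensitive mutant grown at 25 °C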
Hits are given with their value; i = inactive; nt = no result given. Hits are enriched below; roughly 4.2% of the tested compounds scored in any of these assays.

SMILES | tim10-1 inh | NALP3 yeast inh | PfHsp90 set2 | NALP1 inh | TIM10 inh | tim23-1 inh
CCc1cccc(CC)c1-n1c(SCC(=O)N2CCCc3ccccc32)nc(O)cc1=O | i | i | nt | nt | i | i
Cc1ccc(C)c(N2CCN(C(=O)C3CCN(c4nc(C)cc(C)n4)CC3)CC2)c1 | i | i | i | i | i | i
CCOc1c(S(=O)(=O)N2CCCC2)ccc(Cl)c1Cl | i | i | i | 41 | i | i
CC(C)(C=O)C1=CC(=O)c2ccccc2C1=O | nt | nt | 105.7 | 47.7 | nt | nt
Cc1n[nH]c(C)c1Sc1ccccc1[N+](=O)[O-] | i | i | nt | i | i | i
CCOC(=O)c1cc([N+](=O)[O-])cc([N+](=O)[O-])c1Sc1ncnc2nc[nH]c12 | nt | nt | 107 | nt | nt | nt
CCOc1ccc(-c2c(C(=O)N/N=C/c3cccc(Br)c3)nnn2-c2nonc2N)cc1 | i | i | i | 37 | i | i
CC(=O)Nc1ccc(NC(=O)COC(=O)/C(=C/c2ccccc2)n2nnnc2C)cc1 | i | i | i | i | i | i
N#Cc1c(N)[nH]c2ccc(Sc3ccccc3)cc12 | nt | nt | i | nt | nt | nt
O=C(OCC(=O)N1CCN(C(=O)c2ccco2)CC1)c1cc(-c2cccc(Br)c2)nc2ccccc12 | i | i | 100 | i | i | i
COc1ccc(C(C(=O)NC(C)C)N(C(=O)CCC(=O)Nc2nccs2)c2ccccc2F)cc1 (stereo not given) | i | i | i | 33.1 | i | i
Cc1ccc(C(=O)CSc2nnc(CNc3ccc(C)cc3C)n2Cc2ccco2)cc1 | i | i | i | i | i | i
CCOC(=O)c1ccc(NC(=S)Nc2ccc(Br)cc2N)cc1 | i | i | i | nt | i | i
COC(=O)c1ccc(NC(=O)c2cn(-c3ccccc3)nc2-c2ccncc2)cc1 | i | i | 89 | i | i | i
CCCn1c(=O)c(C(=O)OCC)c(O)c2cc(Br)ccc21 | i | i | i | i | i | i
COCCNC(=O)CCc1c(C)nc2c(-c3ccc(F)cc3)c(C)nn2c1C | i | i | i | 36.2 | i | i
O=C(O)C1C2C=CC(C2)C1C(=O)NCc1ccc(Cl)c(Cl)c1 (stereo not given) | i | i | i | 46.6 | i | i
C/C(=N\NC(=S)NCc1ccccc1)c1ccco1 | i | i | i | i | i | i
Cc1cc(C)cc(N(CC(=O)NCC2CCCO2)C(=O)CN2C(=O)COc3ccccc32)c1 (stereo not given) | i | i | i | 23 | i | i
CCOP(=O)(OCC)/C(=C/N1CCCCC1)NC(=O)c1ccccc1 | i | i | i | 34 | i | i
COc1cccc(Oc2cn[nH]c2-c2ccc(OC)cc2O)c1 | i | i | i | i | i | i
COC(=O)[C@@]12CCCN1[C@H](c1ccc(-c3ccc(OC)cc3)cc1)[C@@H]1C(=O)N(C)C(=O)[C@@H]12 | i | i | i | nt | i | i
O=C(CCC1CCCC1)c1c(O)c2ccccc2oc1=O | i | i | i | 40 | i | i
CCOC(=O)c1c(C)[nH]c(C)c1S(=O)(=O)NCc1ccccc1OCC | i | i | i | i | i | i
COc1ccccc1N1CCN(C(=O)CN2C(=O)c3ccccc3C2=O)CC1 | i | i | i | i | i | i
SMILES | tim10-1 inh | NALP3 yeast inh | PfHsp90 set2 | NALP1 inh | TIM10 inh | tim23-1 inh
O=C(CCS(=O)(=O)c1ccc(Br)cc1)NCCC1=CCCCC1 | i | i | i | i | i | i
Cc1cc(C(=O)O/N=C(\N)c2ccncc2)ccc1[N+](=O)[O-] | i | i | i | i | i | i
CC(=O)c1c(C)[nH]c(C(=O)Nc2nccs2)c1C | i | i | nt | i | i | i
CC(=O)Nc1ccc(NC(=O)CCN2C(=O)c3ccccc3C2=O)cc1 | i | i | i | 44 | i | i
CN1CCN(c2nc(-c3cccc([N+](=O)[O-])c3)nc3ccccc23)CC1 | i | i | i | 39 | i | i
CCOc1ccc(NC(=O)c2ccc(NC(=O)c3cn4c5c(c(N6CCN(C)CC6)c(F)cc5c3=O)OCC4C)cc2)cc1 (stereo not given) | i | i | i | 85.5 | i | i
O=[N+]([O-])c1cc2no[n+]([O-])c2cc1N1CCCCC1 | nt | nt | 105 | nt | nt | nt
COC(=O)C1(C)NC(c2ccc(O)cc2)C2C(=O)N(c3ccc(C)cc3)C(=O)C21 (stereo not given) | i | i | i | i | i | i
CCOC(=O)c1cc(-c2ccc(Cl)s2)[nH]n1 | i | i | i | 43.8 | i | i
O=S(=O)(NCCN1CCOCC1)c1cccs1 | i | i | i | i | i | i
O=C(COCC(=O)Nc1cccc(C(F)(F)F)c1)Nc1cccc(C(F)(F)F)c1 | i | i | i | 38.5 | i | i
COc1ccc(NC(=S)N(C)CC2COc3ccccc3O2)cc1 (stereo not given) | i | i | i | i | i | i
O=C(/C=C/c1ccccc1)NCCC1=CCCCC1 | i | i | i | 51 | i | i
S=C(NCc1ccccc1)N/N=C/c1cccs1 | i | i | i | i | i | i
C=CCN(CC=C)S(=O)(=O)c1ccc(NC(=S)NC(=O)/C=C/c2ccccc2)cc1 | i | i | i | 27 | i | i
C/C=C\C=C/C(=O)Nc1cccc(C2=NOC3(C2)C[C@H](C(N)=O)N(C(=O)c2ccc(OC)cc2)C3)c1 (stereo not given in full) | i | i | i | nt | i | i
O=C1C=C(c2cccs2)C[C@H](c2ccccc2)[C@H]1n1nnc([N+](=O)[O-])n1 | i | i | 92 | i | i | i
O=C(N/N=C/c1ccc(OC(=O)c2cccs2)cc1)c1ccccn1 | i | i | i | i | i | i
O=C(Cn1ncc2c1-c1ccccc1OC2)Nc1cccc(Cl)c1 | i | i | i | 38 | i | i
NC(=O)CC(NC(=O)c1ccccc1)c1ccc(N2CCN(c3ccccc3)CC2)c([N+](=O)[O-])c1 (stereo not given) | i | i | i | i | i | i
O=C(Nc1ccc(Cl)c(S(=O)(=O)N2CCCC2)c1)c1cc(=O)[nH]c2ccccc12 | i | i | nt | nt | i | i
COc1ccc(-c2[nH]ncc2CN(CCO)CC23CC4CC(CC(C4)C2)C3)c(OC)c1 | i | i | nt | i | i | i
NNc1ccc(Cl)c(C(=O)O)c1 | i | i | i | i | i | i
COc1ccc(/C(C)=N\O)cc1OC | i | i | i | i | i | i
Cc1ccc(O)c(CNc2cccc(C)n2)c1 | i | i | i | i | i | i
SMILES | tim10-1 inh | NALP3 yeast inh | PfHsp90 set2 | NALP1 inh | TIM10 inh | tim23-1 inh
CN=c1scc(-c2ccccc2F)n1/N=C/c1ccc(O)c(O)c1O | nt | nt | i | i | nt | nt
COCCN(C(=O)CCC(=O)Nc1ccccn1)C(C(=O)NC(C)C)c1ccc(C)cc1 (stereo not given) | i | i | i | i | i | i
O=C(NCCN1CCOCC1)c1noc2c1CCc1ccccc1-2 | i | i | i | 23 | i | i
O=C(O)/C(=C\c1cccc([N+](=O)[O-])c1)c1ccc(S(=O)(=O)N2CCCCC2)s1 | i | i | i | 23 | i | i
N#C/C(=C/c1ccc(F)cc1)S(=O)(=O)c1ccccc1 | i | i | i | i | i | i
Cc1cc(Br)ccc1NC(=O)CN1C(=S)NC(C)(C)CC1C (stereo not given) | i | i | i | 29.3 | i | i
O=C(CSc1cccc[n+]1[O-])Nc1cc2c(cc1Cl)C(=O)c1ccccc1C2=O | nt | nt | i | 54.8 | nt | nt
CN(C)S(=O)(=O)Nc1ccc(NS(=O)(=O)N(C)C)c(S(=O)(=O)c2ccccc2)c1 | i | i | i | 27 | i | i
CCOC(=O)c1cn(Cc2ccccc2)nc1-c1ccccc1 | i | i | i | nt | i | i

Screening results from PubChem.
